# Experimental data reported in article PMC5540273 (PLoS ONE, 2017).
# Where two headings read alike, the source gives them in different places.
# Key:
# [1] = system: FGFR1; details: concentration: 1 μM, replicates: in singlicate; n = 1
# [2] = system: FGFR2; details: concentration: 1 μM, replicates: in singlicate; n = 1
# [3] = system: FGFR3; details: concentration: 1 μM, replicates: in singlicate; n = 1
# [4] = system: FGFR4; details: concentration: 1 μM, replicates: in singlicate; n = 1
# [5] = system: FGR; details: concentration: 1 μM, replicates: in singlicate; n = 1
# [6] = system: FLT1; details: concentration: 1 μM, replicates: in singlicate; n = 1
# [7] = system: FLT3-autoinhibited; details: concentration: 1 μM, replicates: in singlicate; n = 1
# [8] = system: FLT3; details: concentration: 1 μM, replicates: in singlicate; n = 1
# [9] = system: FLT4; details: concentration: 1 μM, replicates: in singlicate; n = 1
# [10] = system: FRK; details: concentration: 1 μM, replicates: in singlicate; n = 1
# [11] = system: FYN; details: concentration: 1 μM, replicates: in singlicate; n = 1
# [12] = system: GAK; details: concentration: 1 μM, replicates: in singlicate; n = 1
# [13] = system: T1, GCN2(Kin.Dom.2,S808G); details: concentration: 1 μM, replicates: in singlicate; n = 1
# T1 construct: gene EIF2AK4
# [14] = system: GRK1; details: concentration: 1 μM, replicates: in singlicate; n = 1
# [15] = system: T2, GRK2; details: concentration: 1 μM, replicates: in singlicate; n = 1
# T2 construct: gene ADRBK1
# [16] = system: T3, GRK3; details: concentration: 1 μM, replicates: in singlicate; n = 1
# T3 construct: gene ADRBK2
# [17] = system: GRK4; details: concentration: 1 μM, replicates: in singlicate; n = 1
# [18] = system: GRK7; details: concentration: 1 μM, replicates: in singlicate; n = 1
# [19] = system: GSK3A; details: concentration: 1 μM, replicates: in singlicate; n = 1
# [20] = system: GSK3B; details: n = 1
# [21] = concentration: 1 μM, replicates: in singlicate
# 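Also: KINOMEscan kinase panel screen.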
smiles,measurement,setting,value
COc1ccc(C)c(Nc2ccnc(Nc3ccc(-c4cnc[nH]4)cc3)n2)c1.Cl [GW784041],%Inh,[1],23%
same,%Inh,[2],4%
same,%Inh,[3],48%
same,%Inh,[4],100%
same,%Inh,[5],86%
same,%Inh,[6],14%
same,%Inh,[7],0%
same,%Inh,[8],15%
same,%Inh,[9],10%
same,%Inh,[10],69%
same,%Inh,[11],56%
same,%Inh,[12],52%
same,%Inh,[13],100%
same,%Inh,[14],0%
same,%Inh,[15],0%
same,%Inh,[16],0%
same,%Inh,[17],27%
same,%Inh,[18],15%
same,%Inh,[19],32%
same,%Inh,[20]; [21],0%
COc1cccc(-c2nc(-c3ccccc3)[nH]c2-c2ccncc2)c1 [SB-610250],%Inh,[1],0%
same,%Inh,[2],0%
same,%Inh,[3],0%
same,%Inh,[4],5%
same,%Inh,[5],14%
same,%Inh,[6],32%
same,%Inh,[7],5%
same,%Inh,[8],0%
same,%Inh,[9],7%
same,%Inh,[10],28%
same,%Inh,[11],24%
same,%Inh,[12],72%
same,%Inh,[13],1%
same,%Inh,[14],0%
same,%Inh,[15],0%
same,%Inh,[16],49%
same,%Inh,[17],0%
same,%Inh,[18],0%
same,%Inh,[19],0%
same,%Inh,[20]; [21],19%
CN(c1ccc2c(c1)nc(NCc1ccccc1)n2C)c1ccnc(Nc2ccc(CS(C)(=O)=O)cc2)n1.Cl [GW811603],%Inh,[1],100%
same,%Inh,[2],27%
same,%Inh,[3],0%
same,%Inh,[4],0%
same,%Inh,[5],33%
same,%Inh,[6],96.9%
same,%Inh,[7],58%
same,%Inh,[8],98.8%
same,%Inh,[9],99.9%
same,%Inh,[10],86%
same,%Inh,[11],69%
same,%Inh,[12],0%
same,%Inh,[13],0%
same,%Inh,[14],0%
same,%Inh,[15],35%
same,%Inh,[16],8%
same,%Inh,[17],33%
same,%Inh,[18],16%
same,%Inh,[19],0%
same,%Inh,[20]; [21],0%
c1ccc(Oc2ccc(Nc3ccnc4cc(-c5ccc(CN6CCCCC6)o5)ccc34)cc2)nc1 [GW567143],%Inh,[1],9%
same,%Inh,[2],0%
same,%Inh,[3],1%
same,%Inh,[4],1%
same,%Inh,[5],65%
same,%Inh,[6],20%
same,%Inh,[7],67%
same,%Inh,[8],98.4%
same,%Inh,[9],23%
same,%Inh,[10],33%
same,%Inh,[11],74%
same,%Inh,[12],79%
same,%Inh,[13],24%
same,%Inh,[14],0%
same,%Inh,[15],0%
same,%Inh,[16],8%
same,%Inh,[17],0%
same,%Inh,[18],0%
same,%Inh,[19],4%
same,%Inh,[20]; [21],8%
O=C(Nc1n[nH]c2nc(-c3cccc(O)c3)ccc12)C1CC1 [SB-711805],%Inh,[1],18%
same,%Inh,[2],0%
same,%Inh,[3],0%
same,%Inh,[4],0%
same,%Inh,[5],9%
same,%Inh,[6],10%
same,%Inh,[7],21%
same,%Inh,[8],13%
same,%Inh,[9],0%
same,%Inh,[10],0%
same,%Inh,[11],0%
same,%Inh,[12],23%
same,%Inh,[13],12%
same,%Inh,[14],24%
same,%Inh,[15],0%
same,%Inh,[16],0%
same,%Inh,[17],24%
same,%Inh,[18],3%
same,%Inh,[19],98.8%
same,%Inh,[20]; 1 µM,96.3%
CC(C)NCC(Cc1ccccc1)NC(=O)c1cc(Br)c(-c2ccnc3[nH]ccc23)s1.Cl.Cl (stereo not drawn) [GSK1383281],%Inh,[1],86%
same,%Inh,[2],62%
same,%Inh,[3],60%
same,%Inh,[4],64%
same,%Inh,[5],16%
same,%Inh,[6],65%
same,%Inh,[7],0%
same,%Inh,[8],68%
same,%Inh,[9],48%
same,%Inh,[10],0%
same,%Inh,[11],2%
same,%Inh,[12],51%
same,%Inh,[13],33%
same,%Inh,[14],72%
same,%Inh,[15],79%
same,%Inh,[16],87%
same,%Inh,[17],0%
same,%Inh,[18],91.5%
same,%Inh,[19],7%
same,%Inh,[20]; [21],0%
Cc1ccc(C)c(NC(=O)Nc2ccc(C)c(-c3ccc(C(=O)Nc4ccncc4)cc3)c2)c1 [GSK1398473],%Inh,[1],0%
same,%Inh,[2],0%
same,%Inh,[3],10%
same,%Inh,[4],3%
same,%Inh,[5],16%
same,%Inh,[6],48%
same,%Inh,[7],0%
same,%Inh,[8],91.8%
same,%Inh,[9],39%
same,%Inh,[10],50%
same,%Inh,[11],25%
same,%Inh,[12],0%
same,%Inh,[13],0%
same,%Inh,[14],0%
same,%Inh,[15],0%
same,%Inh,[16],9%
same,%Inh,[17],0%
same,%Inh,[18],0%
same,%Inh,[19],0%
same,%Inh,[20]; [21],12%
Cn1cc(-c2ccc3c(c2)CCN3C(=O)Cc2cc(F)cc(C(F)(F)F)c2)c2c(N)ncnc21 [GSK2635225],%Inh,[1],26%
same,%Inh,[2],0%
same,%Inh,[3],11%
same,%Inh,[4],33%
same,%Inh,[5],35%
same,%Inh,[6],39%
same,%Inh,[7],13%
same,%Inh,[8],90%
same,%Inh,[9],30%
same,%Inh,[10],18%
same,%Inh,[11],41%
same,%Inh,[12],21%
same,%Inh,[13],2%
same,%Inh,[14],0%
same,%Inh,[15],0%
same,%Inh,[16],0%
same,%Inh,[17],3%
same,%Inh,[18],0%
same,%Inh,[19],8%
same,%Inh,[20]; [21],2%
O=C1NC(=O)C(c2ccccc2Cl)=C1Nc1cccc(Cl)c1 [SB-342409],%Inh,[1],0%
same,%Inh,[2],4%
same,%Inh,[3],16%
same,%Inh,[4],94.1%
same,%Inh,[5],22%
same,%Inh,[6],11%
same,%Inh,[7],0%
same,%Inh,[8],0%
same,%Inh,[9],0%
same,%Inh,[10],15%
same,%Inh,[11],22%
same,%Inh,[12],7%
same,%Inh,[13],0%
same,%Inh,[14],13%
same,%Inh,[15],0%
same,%Inh,[16],36%
same,%Inh,[17],26%
same,%Inh,[18],0%
same,%Inh,[19],45%
same,%Inh,[20]; 1 µM,33%
